Target: CaNbp2
Assay: SPOT peptide array binding signal intensity (averaged, normalized) (arbitrary units (background-subtracted, floor 0; scale differs between SH3 domains)); higher = stronger binding of the SH3 domain to the peptide
Procedure, shortened: (§1)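 SH3 domains from four yeast species were expressed as GST fusions in E. coli BL21(DE3) and purified on glutathione Sepharose. Each was incubated at 10 μg/ml overnight at 4°C in TBS-based blocking buffer on cellulose membranes bearing synthetic 15-mer peptides, in which serines replaced cysteines. Bound protein was detected with anti-GST antibody, an HRP anti-mouse secondary and luminol, then imaged and quantified with Genespotter. The binding signal is the normalized, background-subtracted spot intensity averaged over replicates, in arbitrary units that are not the same from one domain to another.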

| Binder | SPOT peptide array binding signal intensity |
| --- | --- |
| FPPKRKPLLRPQRSD | 371 |

Target: CaRvs167
Assay: as above
Procedure, shortened: as §1

| Binder | SPOT peptide array binding signal intensity |
| --- | --- |
| FPPKRKPLLRPQRSD | 221 |

Target: CaRvs167-3
Assay: as above
Procedure, shortened: as §1

| Binder | SPOT peptide array binding signal intensity |
| --- | --- |
| FPPKRKPLLRPQRSD | 18.5 |

Target: CaSho1
Assay: as above
Procedure, shortened: as §1

| Binder | SPOT peptide array binding signal intensity |
| --- | --- |
| FPPKRKPLLRPQRSD | 245 |

Target: CaSla1-D1-D2
Assay: as above
Procedure, shortened: as §1

| Binder | SPOT peptide array binding signal intensity |
| --- | --- |
| FPPKRKPLLRPQRSD | 872 |

Target: CaSla1-D3
Assay: as above
Procedure, shortened: as §1

| Binder | SPOT peptide array binding signal intensity |
| --- | --- |
| FPPKRKPLLRPQRSD | 9.75 |

Target: ScAbp1
Assay: as above
Procedure, shortened: as §1

| Binder | SPOT peptide array binding signal intensity |
| --- | --- |
| FPPKRKPLLRPQRSD | 598 |

Target: ScBbc1
Assay: as above
Procedure, shortened: as §1

| Binder | SPOT peptide array binding signal intensity |
| --- | --- |
| FPPKRKPLLRPQRSD | 294 |

Target: ScBem1-D1
Assay: as above
Procedure, shortened: as §1

| Binder | SPOT peptide array binding signal intensity |
| --- | --- |
| FPPKRKPLLRPQRSD | 87 |

Target: ScBzz1-D1
Assay: as above
Procedure, shortened: as §1

| Binder | SPOT peptide array binding signal intensity |
| --- | --- |
| FPPKRKPLLRPQRSD | 10.5 |

Target: ScBzz1-D2
Assay: as above
Procedure, shortened: as §1

| Binder | SPOT peptide array binding signal intensity |
| --- | --- |
| FPPKRKPLLRPQRSD | 50 |

Target: ScCyk3
Assay: as above
Procedure, shortened: as §1

| Binder | SPOT peptide array binding signal intensity |
| --- | --- |
| FPPKRKPLLRPQRSD | 38 |

Target: ScFus1
Assay: as above
Procedure, shortened: as §1

| Binder | SPOT peptide array binding signal intensity |
| --- | --- |
| FPPKRKPLLRPQRSD | 138 |

Target: ScHof1
Assay: as above
Procedure, shortened: as §1

| Binder | SPOT peptide array binding signal intensity |
| --- | --- |
| FPPKRKPLLRPQRSD | 0.25 |

Target: ScHse1
Assay: as above
Procedure, shortened: as §1

| Binder | SPOT peptide array binding signal intensity |
| --- | --- |
| FPPKRKPLLRPQRSD | 1190 |

Target: ScLsb1
Assay: as above
Procedure, shortened: as §1

| Binder | SPOT peptide array binding signal intensity |
| --- | --- |
| FPPKRKPLLRPQRSD | 27.8 |

Target: ScLsb2
Assay: as above
Procedure, shortened: as §1

| Binder | SPOT peptide array binding signal intensity |
| --- | --- |
| FPPKRKPLLRPQRSD | 30 |

Target: ScLsb3
Assay: as above
Procedure, shortened: as §1

| Binder | SPOT peptide array binding signal intensity |
| --- | --- |
| FPPKRKPLLRPQRSD | 2030 |

Target: ScLsb4
Assay: as above
Procedure, shortened: as §1

| Binder | SPOT peptide array binding signal intensity |
| --- | --- |
| FPPKRKPLLRPQRSD | 71 |

Target: ScMyo3
Assay: as above
Procedure, shortened: as §1

| Binder | SPOT peptide array binding signal intensity |
| --- | --- |
| FPPKRKPLLRPQRSD | 7.75 |

Target: ScMyo5
Assay: as above
Procedure, shortened: as §1

| Binder | SPOT peptide array binding signal intensity |
| --- | --- |
| FPPKRKPLLRPQRSD | 2.75 |

Target: ScNbp2
Assay: as above
Procedure, shortened: as §1

| Binder | SPOT peptide array binding signal intensity |
| --- | --- |
| FPPKRKPLLRPQRSD | 761 |

Target: ScPex13
Assay: as above
Procedure, shortened: as §1

| Binder | SPOT peptide array binding signal intensity |
| --- | --- |
| FPPKRKPLLRPQRSD | 52.5 |

Target: ScRvs167
Assay: as above
Procedure, shortened: as §1

| Binder | SPOT peptide array binding signal intensity |
| --- | --- |
| FPPKRKPLLRPQRSD | 410 |

Target: ScSho1
Assay: as above
Procedure, shortened: as §1

| Binder | SPOT peptide array binding signal intensity |
| --- | --- |
| FPPKRKPLLRPQRSD | 1040 |

Target: ScSla1-D1-D2
Assay: as above
Procedure, shortened: as §1

| Binder | SPOT peptide array binding signal intensity |
| --- | --- |
| FPPKRKPLLRPQRSD | 1030 |

Target: ScSla1-D3
Assay: as above
Procedure, shortened: as §1

| Binder | SPOT peptide array binding signal intensity |
| --- | --- |
| FPPKRKPLLRPQRSD | 16 |

Target: SpAbp1-D1
Assay: as above
Procedure, shortened: as §1

| Binder | SPOT peptide array binding signal intensity |
| --- | --- |
| FPPKRKPLLRPQRSD | 874 |

Target: SpBbc1
Assay: as above
Procedure, shortened: as §1

| Binder | SPOT peptide array binding signal intensity |
| --- | --- |
| FPPKRKPLLRPQRSD | 37 |

Target: SpBzz1-D1
Assay: as above
Procedure, shortened: as §1

| Binder | SPOT peptide array binding signal intensity |
| --- | --- |
| FPPKRKPLLRPQRSD | 444 |

Target: SpBzz1-D2
Assay: as above
Procedure, shortened: as §1

| Binder | SPOT peptide array binding signal intensity |
| --- | --- |
| FPPKRKPLLRPQRSD | 0.5 |

Target: SpCyk3
Assay: as above
Procedure, shortened: as §1

| Binder | SPOT peptide array binding signal intensity |
| --- | --- |
| FPPKRKPLLRPQRSD | 5 |

Target: SpHof1
Assay: as above
Procedure, shortened: as §1

| Binder | SPOT peptide array binding signal intensity |
| --- | --- |
| FPPKRKPLLRPQRSD | 182 |

Target: SpHof1-2
Assay: as above
Procedure, shortened: as §1

| Binder | SPOT peptide array binding signal intensity |
| --- | --- |
| FPPKRKPLLRPQRSD | 16.8 |

Target: SpHof1-3
Assay: as above
Procedure, shortened: as §1

| Binder | SPOT peptide array binding signal intensity |
| --- | --- |
| FPPKRKPLLRPQRSD | 285 |

Target: SpHse1
Assay: as above
Procedure, shortened: as §1

| Binder | SPOT peptide array binding signal intensity |
| --- | --- |
| FPPKRKPLLRPQRSD | 326 |

Target: SpLsb1
Assay: as above
Procedure, shortened: as §1

| Binder | SPOT peptide array binding signal intensity |
| --- | --- |
| FPPKRKPLLRPQRSD | 153 |

Target: SpLsb4
Assay: as above
Procedure, shortened: as §1

| Binder | SPOT peptide array binding signal intensity |
| --- | --- |
| FPPKRKPLLRPQRSD | 1630 |

Target: SpMyo1
Assay: as above
Procedure, shortened: as §1

| Binder | SPOT peptide array binding signal intensity |
| --- | --- |
| FPPKRKPLLRPQRSD | 22.8 |

Target: SpNbp2
Assay: as above
Procedure, shortened: as §1

| Binder | SPOT peptide array binding signal intensity |
| --- | --- |
| FPPKRKPLLRPQRSD | 286 |

Target: SpPex13
Assay: as above
Procedure, shortened: as §1

| Binder | SPOT peptide array binding signal intensity |
| --- | --- |
| FPPKRKPLLRPQRSD | 26 |

Target: SpRvs167
Assay: as above
Procedure, shortened: as §1

| Binder | SPOT peptide array binding signal intensity |
| --- | --- |
| FPPKRKPLLRPQRSD | 536 |

Target: SpSla1-D1-D2
Assay: as above
Procedure, shortened: as §1

| Binder | SPOT peptide array binding signal intensity |
| --- | --- |
| FPPKRKPLLRPQRSD | 2 |

Target: SpSla1-D3
Assay: as above
Procedure, shortened: as §1

| Binder | SPOT peptide array binding signal intensity |
| --- | --- |
| FPPKRKPLLRPQRSD | 3 |
